Screen size: about 87,000 compounds; about 540 (0.62%) were called active. The sample holds actives, similar compounds and a random draw of the others, so the mix is not that of the screen. How the calls were made is not given here. Entries with a potency or affinity are not part of this list.
Test: MT1-MMP gene expression reporter suppression – cell-based, luciferase reporter, luminescence (AID 618);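 further: actives suppress MT1-MMP promoter-driven transcription so potencies describe inhibitors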
Conditions: MT1-MMP promoter luciferase reporter cells

Compound | outcome
COc1ccc(CNC(=O)Nc2ccc(C)cc2)cc1 | inactive
COc1ccc(C)cc1S(=O)(=O)N(C)CC(=O)Nc1ccccc1 | inactive
O=c1cc(O)c(-c2ccccc2Cl)c(Cl)[nH]1 | inactive
COc1ccc(OCCSc2nnc3sc4ccccc4n23)cc1 | inactive
COc1ccc(-c2cc(=O)c3ccccc3s2)cc1 | inactive
CCc1cn([C@H]2C[C@H](O)[C@@H](CO)O2)c(=O)[nH]c1=O | inactive
CCCCNc1ncnc2c1cnn2-c1ccccc1 | inactive
O=C(O)C1C2C=CC(C2)C1C(=O)N1CCc2ccccc21 (stereo not drawn) | inactive
CCOC(=O)CNC(=O)CSc1ncnc2c1cnn2-c1ccc(Cl)cc1 | inactive
COc1ccc(NS(=O)(=O)c2cc(C(=O)O)ccc2C)cc1 | inactive
Cc1nc2cc(C(=O)O)ccc2n1C1CCCCC1 | inactive
Cc1ccc2nc(C3CCN(C(=O)NCc4ccccc4)CC3)[nH]c2c1 | inactive
COCCNC(=O)CN1c2ccccc2CC1C (stereo not drawn) | inactive
CCOC(=O)CSc1nnc(CNC(=O)c2ccc(OC)cc2OC)n1-c1ccc(OC)cc1 | inactive
COc1ccc2oc(=O)c(-c3nc(C)cs3)cc2c1 | inactive
Cc1cc(N/C=C/C(=O)c2ccc(Br)cc2)no1 | inactive
C=CCNc1nc(N(c2ccccc2)c2ccccc2)nc(-n2ccnc2)n1 | inactive
CSC(=O)CC(=O)NC(=O)c1ccccc1 | inactive
COc1ccc2sc(NC(=O)c3ccco3)nc2c1 | active
COc1ccc(OC)c(-n2c(-c3ccccc3)n[nH]c2=S)c1 | inactive
CCCCOC(=O)Nc1ccc(C(N)=O)cc1 | inactive
Cc1cccc(-n2ncc3c(N4CCN(c5nc(C)cc(C)n5)CC4)ncnc32)c1 | inactive
CSc1cc(-c2ccc(Cl)cc2)n(Cc2ccccc2)c(=O)c1C#N | inactive
CC(C)CNC(=O)CSc1ccc(Cl)cc1 | inactive
O=C(Cn1cnc2ccccc2c1=O)N1CCOCC1 | inactive

Compound | outcome
Cc1nc2ncnn2c(N2CCC(C(=O)NCC3CCCO3)CC2)c1Cc1ccccc1 (stereo not drawn) | inactive
O=C(NCCCN1CCCC1=O)c1cc(=O)c2ccccc2o1 | inactive
O=C(CCN1C(=O)C2C3C=CC(C3)C2C1=O)N1CCN(c2ccccc2Cl)CC1 (stereo not drawn) | inactive
Cc1cc(C)nc(NC2=NC3CCCCC3N2)n1 (stereo not drawn) | inactive
Cc1ccc(NC(=O)c2cc(C)on2)cc1 | inactive
Cc1ccc(C2CC(c3ccco3)n3ncnc3N2)cc1 (stereo not drawn) | inactive
N=c1cc(C2(O)CCCCC2)n2c(nc3ccccc32)s1 | active
N#CC1=C(N)Oc2cc3ccccc3cc2C1c1cccnc1 (stereo not drawn) | inactive
CCOC(=O)Cc1csc(NC(=O)c2cc3c(s2)CCCC3)n1 | inactive
CCn1nc(C)c(NC(=O)CCCSc2nc(-c3ccco3)cc(C(F)(F)F)n2)c1C | inactive
NC(=O)C1(N2CCCCC2)CCN(c2nc(-c3ccccc3)cs2)CC1 | inactive
COc1ccc(N=C2SCC(=O)N2c2ccc(OC)cc2)cc1 | inactive
CCOC(=O)c1sc(Nc2ccccc2)nc1C | inactive
Oc1cccc2ccc(Nc3ccccn3)nc12 | active
Nc1nonc1N1CCCCC1 | inactive
Cc1cc(C(=O)NCCN2CCN(c3cccc(Cl)c3)CC2)n(-c2ccccc2)n1 | active
O=C(Nc1ccc(F)cc1)c1ccccc1 | inactive
CCn1cnc2c1c(=O)n(Cc1csc(-c3ccccc3)n1)c(=O)n2Cc1ccccc1 | inactive
O=C(CCN1CCN(c2ccccc2)CC1)Nc1ccc(Cl)cc1 | inactive
CCOC(=O)CCSc1nc(C)c2cc(C)c(C)cc2n1 | inactive
O=C(c1cccn2c(=O)c3cc(Br)ccc3nc12)N1CCN(c2ccccn2)CC1 | inactive
Nc1ccc2oc(-c3ccccc3Cl)nc2c1 | active
COc1cccc(NC(=O)CSc2nnc(-c3ccoc3C)n2CC2CCCO2)c1 (stereo not drawn) | inactive
Clc1ccc(OCc2nc(-c3ccccn3)no2)c(Br)c1 | inactive
Cc1ccc(-c2nn(CC(=O)NCc3cc(-c4nn(C)c(=O)c5ccccc45)ccc3C)c(=O)c3ccccc23)cc1 | inactive

Compound | outcome
COc1cc(N2CCCC2)c(OC)cc1/C=c1/sc2nc3ccccc3n2c1=O | inactive
CCOC(=O)c1ccc(NC(=O)CN2CCN(CCN=CC3=C(O)CC(C)(C)CC3=O)CC2)cc1 | inactive
O=C(CSc1ccc(-c2nc3ccccc3[nH]2)cn1)N1CCN(C(=O)c2ccco2)CC1 | inactive
Cc1ccc(C)c(OCCCCn2ccnc2)c1 | inactive
Cc1cc(OCCCCCNCCO)cc(C)c1Cl | inactive
COc1cc(C)c(C(C)C)cc1S(=O)(=O)n1cnc(C)c1 | active
Cn1c(=O)c2c(nc(N3CCN(Cc4ccccc4)CC3)n2CCSc2ncccn2)n(C)c1=O | inactive
O=C(Nc1ccccc1C(=O)NCCCn1ccnc1)c1ccccc1 | inactive
CCOc1ccc(N(CC(=O)NCC2CCCO2)S(=O)(=O)c2ccc(SC)cc2)cc1 (stereo not drawn) | inactive
O=C(CSc1nnc(Cc2cccs2)n1Cc1ccco1)Nc1ccc(Cl)cc1Cl | inactive
Cc1ccc(S(=O)(=O)NCc2cccnc2)s1 | inactive
c1ccc(-c2n[nH]c(-c3ccccn3)n2)cc1 | inactive
CCCCNC(=O)n1c(SC)nc2ccccc21 | inactive
COC(=O)c1[nH]c2cc(C)ccc2c1NC(=O)CN1CCCc2ccccc21 | inactive
CCC(C)NC(=O)c1cc2cc3ccc(OC)cc3nc2s1 (stereo not drawn) | inactive
COc1ccc(-n2ncc3c(NCc4ccco4)ncnc32)cc1 | inactive
COC(=O)c1ccc(Oc2cc(C)nc(-n3nc(C)cc3C)n2)cc1 | active
O=C(Nc1ccc(Cc2ccncc2)cc1)c1ccc(S(=O)(=O)N2CCOCC2)cc1 | inactive
COc1ccc(-c2nc3n(c2Br)CCC3)cc1 | inactive
Cc1c(N/C=C/C(=O)c2ccc(Cl)cc2)c(=O)n(-c2ccccc2)n1C | inactive
O=C(C1CCCN(S(=O)(=O)c2cnc[nH]2)C1)N1CC(=O)N(CCc2ccccc2)C(=O)C1 (stereo not drawn) | inactive
O=C(O)c1ccccc1NC(=O)C1CCCO1 (stereo not drawn) | inactive
CCC(=O)Nc1ccc2c(c1)C(=O)N(C1CCCCC1)C2=O | inactive
N#CC1=C(N)SC(N)=C(C#N)C1c1ccnc2ccccc12 | inactive
CN1/C(=C\C(=O)C(F)F)C(C)(C)c2ccccc21 | inactive

Compound | outcome
O=C(Nc1cnc2ccccc2c1)c1ccncc1 | inactive
CCCC(=O)N1CC(=O)Nc2ccc(F)cc2C1c1ccccc1 (stereo not drawn) | inactive
CC1CCc2nc(NC(=O)c3ccco3)sc2C1 (stereo not drawn) | active
COc1ccccc1CC(=O)N1CCN(c2cccc(C(F)(F)F)c2)CC1 | inactive
Nn1c(COc2ccccc2)nnc1SCc1cc(=O)[nH]c2ccccc12 | inactive
CCN1CCN(CCNC(=O)CS(=O)(=O)Cc2nc(-c3ccc(C)cc3)oc2C)CC1 | inactive
COc1ccccc1C(=O)Nc1nc(-c2cccs2)c(NC(C)=O)s1 | inactive
Cc1ccc2c(c1)c1c3n2CCN(C(=O)Cn2c(-c4ccccc4)noc2=O)C3CCC1 (stereo not drawn) | inactive
CCOC(=O)CNC(=O)C(CC(C)C)NC(=O)C1CCCCC1 (stereo not drawn) | inactive
CNC(=O)[C@@]1(Cc2ccccc2)C=C[C@@H](C)N1C(=O)OC | inactive
O=C(OCn1ncc(Br)c(Br)c1=O)c1ccc(F)cc1 | active
C=CCOc1ccc2nc(NC(=O)OC)[nH]c2c1 | active
Fc1ccccc1-c1nc(-c2ccccc2)no1 | inactive
COc1ccccc1NC(=O)NC(=O)N(C(C)C)S(C)(=O)=O | inactive
O=c1ccc2ccc(OCc3nnc(-c4ccccc4Br)o3)cc2o1 | inactive
Cc1cccc(NC(=O)c2cc3n(n2)C(C(F)(F)F)CC(c2ccc4c(c2)OCO4)N3)c1 (stereo not drawn) | inactive
CCn1c(SCC(=O)c2cc(C)n(CC3CCCO3)c2C)nc2ccccc21 (stereo not drawn) | inactive
COc1ccc(C(=O)NC(=O)Nc2cc(C)ccn2)cc1 | active
CC1CN/C(=C\C(=O)c2ccccc2)C(=O)N1 (stereo not drawn) | inactive
Cc1ccc(-c2ccccc2NC(=O)CCl)o1 | inactive
O=C(NNC(=O)c1ccccc1Br)c1ccc(SCC2CCCO2)c([N+](=O)[O-])c1 (stereo not drawn) | inactive
Clc1ccc2nc(N3CCCCC3)sc2c1 | inactive
Cc1cc(N2CCC(C)CC2)n2ncc(-c3ccccc3)c2n1 | inactive
Cc1[nH]nc2c1C(C1CC=CCC1)C(C#N)=C(N)O2 (stereo not drawn) | active
O=C(Nc1cc(C(F)(F)F)ccc1N1CCOCC1)c1c(F)c(F)c(F)c(F)c1F | inactive

Compound | outcome
COc1ccc(-c2c/c(=N\c3nc(-c4ccccc4)c(C)s3)c3ccccc3o2)cc1O | active
c1ccc(-c2noc(-c3ccncc3)n2)nc1 | inactive
CCOC(=O)CSc1nnc(N)s1 | inactive
CC(C)OC(=O)C(C)Oc1ccc(C(=O)NCCc2ccccc2)cc1 (stereo not drawn) | inactive
Cc1ccc(C)c(C(=O)CC2(O)C(=O)Nc3ccccc32)c1 (stereo not drawn) | inactive
Cc1nc(-c2cccc(N)c2)cs1 | inactive
COc1ccc2nc(NC(=O)c3ccoc3C)sc2c1 | inactive
CCOC(=O)C1CCCn2c1nc1sc3c(c1c2=O)CCCC3 (stereo not drawn) | inactive
COCCN(CC(=O)NCc1ccccc1)C(=O)CCC(=O)Nc1nccs1 | inactive
COc1ccc(-n2nnnc2S(=O)(=O)Cc2ccc(C(=O)O)cc2)cc1 | inactive
COCCCNC(=O)Cn1nnc(-c2ccccc2NC(=O)c2ccccc2F)n1 | inactive
O=C1CN(C(=O)c2ccccc2)c2ccccc2N1 | inactive
CCN(CCNC(=O)C1CCN(c2nnc(-n3cccc3)s2)CC1)c1ccccc1 | inactive
O=C(NC1CC1)c1ccc(-c2nc3ccccc3s2)s1 | active
COc1ccc(-c2cn3c(C)c(C(=O)N4CCc5ccccc5C4)sc3n2)cc1 | inactive
COCCn1c(C)cc(C(=O)CSc2nncn2-c2ccccc2)c1C | inactive
O=C(CSCCO)Nc1ccc(C2CCCCC2)cc1 | inactive
COC(=O)[C@@H]1C[C@H]2CC[C@H](O)C[C@H]2N1Cc1ccc(-c2ccccc2)cc1 | active
Fc1ccc(-c2nnc(NC3=NCCCCC3)o2)cc1 | active
Cc1ccc(C(=O)n2cnnc2N)cc1 | inactive
Nc1ccnc(C(F)(F)F)c1C(=O)c1ccccc1 | inactive
CCOc1ccccc1-c1nnc(SCC(=O)Nc2ccccc2)o1 | inactive
O=C(Nc1ccc(NC(=O)C2CC2)nc1)c1ccco1 | inactive
